Entries with a potency or affinity are not part of this list. Active and inactive are the calls of the source. No rule for the calls is given here.
These molecules were tested against Plasmodium falciparum protein kinase 6 (PK6, PF3D7_1337100) (UniProt Q8IDW1) (assay: PfPK6 kinase inhibitors, biochemical, TCAMS library (AID 1159586)). Details: recombinant PfPK6, Kinase-Glo ATP depletion luminescence.
Chain of Plasmodium falciparum protein kinase 6 (PK6, PF3D7_1337100) (Q8IDW1 1-305): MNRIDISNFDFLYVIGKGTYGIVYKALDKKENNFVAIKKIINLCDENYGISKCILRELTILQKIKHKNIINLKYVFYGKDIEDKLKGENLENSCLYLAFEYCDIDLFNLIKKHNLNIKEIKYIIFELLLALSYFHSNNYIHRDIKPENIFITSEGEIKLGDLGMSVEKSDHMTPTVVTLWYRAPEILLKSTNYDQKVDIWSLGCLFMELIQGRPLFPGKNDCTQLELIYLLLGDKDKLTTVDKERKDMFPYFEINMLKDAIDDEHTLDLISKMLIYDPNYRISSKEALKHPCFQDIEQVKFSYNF

outcome, inactive:
N#Cc1ccc(N2CCN(Cc3ccc(-c4cccc(-c5nc6ccccc6[nH]5)c4)cc3)CC2)nc1, COc1ccc(CNCc2ccc(-c3cccc(-c4nc5ccc(F)cc5[nH]4)c3)cc2)cc1, FC(F)(F)c1ccc2nc(-c3ccc(-c4ccc(CNCCN5CCNCC5)cc4)cc3)[nH]c2c1, Nc1ncc(-c2ccc3[nH]ccc3c2)c2ccc(-c3ccncc3)cc12, Cc1cc(N)c2cc(NC(=O)c3cc4ccccc4s3)ccc2n1, O=C(N[C@@H](Cc1ccccc1)C(=O)O)c1cc(-c2ccc(F)cc2)no1 (tested in a mixture with another compound), CCCCC(CC)CN1C(=O)C(c2ccccc2)(c2ccccc2)N=C1N (centres undefined), O=C(Nc1ccccc1)N(Cc1cccc(-c2ccc(CNCCc3ccccc3)cc2)c1)C1CCN(Cc2ccccc2)CC1, CCNc1cc(C(=O)N[C@@H](Cc2ccccc2)[C@H](O)CNC(C)(C)CCCC(C)C)cc(N2CCCCS2(=O)=O)c1, COc1cc(C)nc2ccc(NC(=O)Nc3ccc4nc(C)cc(OC)c4c3)cc12, COc1ccc(CNC(=O)C2Cc3ccccc3CN2Cc2ccc3ccccc3c2)cc1 (centres undefined), O=C(/C=C/c1ccc2ccccc2c1)NCCCCCN1CCC(c2c[nH]c3ccccc23)CC1, O=C(N[C@@H](Cc1ccccc1)C(=O)NC1CCCc2ccccc21)c1ccc(O)c(-c2ccc(Cl)c(Cl)c2)c1 (some centres undefined), COc1cc(Nc2nc(N)n(C(=O)c3ccc4c(c3)OCO4)n2)cc(OC)c1OC
